Inconclusive results are not listed. Activity calls are given as the source filed them. Rule for the calls, unless noted: active = hit-call score of the fitted dose curve at least 0.9, where 1 is the maximum; inconclusive = response in the unintended direction; inactive = score below 0.9.
What was measured:
[1] = biological target: Cellular tumor antigen p53 (Homo sapiens) (UniProt P04637); test: TOX21_p53_BLA_p2_ratio: Tox21 HCT-116 p53 Agonism Beta-lactamase Assay, Ratio, Phase 2 (AID 2283592)
Sequence of Cellular tumor antigen p53 (Homo sapiens) (P04637 whole entry, looked up): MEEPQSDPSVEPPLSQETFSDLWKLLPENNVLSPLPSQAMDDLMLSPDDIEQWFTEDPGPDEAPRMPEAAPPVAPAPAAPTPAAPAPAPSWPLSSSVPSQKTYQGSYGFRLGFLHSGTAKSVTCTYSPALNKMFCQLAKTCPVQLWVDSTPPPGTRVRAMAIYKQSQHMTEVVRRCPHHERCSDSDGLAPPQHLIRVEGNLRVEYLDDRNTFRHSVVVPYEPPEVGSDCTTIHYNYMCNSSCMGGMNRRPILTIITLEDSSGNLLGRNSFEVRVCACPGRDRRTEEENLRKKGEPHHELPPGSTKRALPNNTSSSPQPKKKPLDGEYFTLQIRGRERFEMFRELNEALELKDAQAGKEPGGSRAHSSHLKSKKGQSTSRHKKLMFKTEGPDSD
Procedure, shortened: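 HCT-116 cells with p53-responsive beta-lactamase reporter, 4000 cells/well, preincubated 5 h, then compound in DMSO (217-fold dilution) for 16 h at 37C. CCF4-AM substrate 2 h at room temperature; 460/530 nm emission ratio fitted upward versus DMSO.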

[2] = TOX21_p53_BLA_p4_viability: Viability Assessment in the Tox21 HCT-116 p53 Agonism Beta-lactamase Assay, Phase 4 (AID 2283597);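 note: hits lower the luminescence signal meaning cytotoxicity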
Procedure, shortened: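 HCT-116 p53-bla cells, 4000/well, dosed after 5 h attachment and incubated 16 h at 37 °C, 5% CO2. Viability from CellTiter-Glo ATP luminescence after 30 min at room temperature, taken after the beta-lactamase read; loss of signal indicates cytotoxicity.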

[3] = UKN5_HCS_SBAD2_cell_viability: Viability Assessment in the University of Konstanz (UKN) Leist Lab Neurite Outgrowth Assay in human iPSC-derived immature Dorsal Root Ganglia Neurons (UKN5) (AID 2284056; active = hit-call score of the fitted dose curve at least 0.9, where 1 is the maximum; inactive = score below 0.9)
Procedure, shortened: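 iPSC-derived immature peripheral neurons (SBAD2) seeded on Matrigel with CHIR99021, SU5402 and DAPT, dosed 1 h later for 24 h. Viability from Hoechst H-33342 and calcein-AM live staining, high-content imaging; bidirectional fit versus DMSO.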

[4] = UKN5_HCS_SBAD2_neurite_outgrowth: University of Konstanz (UKN) Leist Lab Neurite Outgrowth Assay in human iPSC-derived immature Dorsal Root Ganglia Neurons (UKN5) (AID 2284070; active = hit-call score of the fitted dose curve at least 0.9, where 1 is the maximum; inactive = score below 0.9); details: actives raise or lower the signal
Procedure, shortened: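 Human iPSC-derived immature DRG neurons (SBAD2) on Matrigel with CHIR99021 (1.5 uM), SU5402 (5 uM), DAPT (5 uM); compounds added 1 h post-seeding for 24 h. Calcein-AM neurite area imaged; bidirectional fit vs DMSO.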

[5] = UKN2_HCS_IMR90_neural_migration: University of Konstanz (UKN) Leist Lab Neural Crest Cell Migration Assay in human induced IMR90 Pluripotent Stem Cells (UKN2) (AID 2284204; active = hit-call score of the fitted dose curve at least 0.9, where 1 is the maximum; inactive = score below 0.9); details: actives raise or lower the signal
Procedure, shortened: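 iPSC-derived IMR90 neural crest cells seeded around stoppers on PLO/laminin/fibronectin; migration started in N2-S medium with EGF/FGF, compounds added after 24 h for 24 h. Migration into cell-free area imaged after calcein-AM/Hoechst staining; bidirectional fit versus DMSO.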

[6] = UKN2_HCS_IMR90_cell_viability: Viability Assessment in the University of Konstanz (UKN) Leist Lab Neural Crest Cell Migration Assay in human induced IMR90 Pluripotent Stem Cells (UKN2) (AID 2284233; active = hit-call score of the fitted dose curve at least 0.9, where 1 is the maximum; inactive = score below 0.9;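 note: viability of neural crest cells differentiated from IMR90 iPSC measured by calcein-AM fluorescence imaging; cells exposed to compound for 24 h after a 24 h migration phase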)
Procedure, shortened: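 Neural crest cells derived from IMR90 iPSC migrate into a stopper-free zone for 24 h in EGF/FGF medium, then are exposed to compound for 24 h. Viability assessed by calcein-AM and Hoechst staining with high-content imaging, fitted bidirectionally versus DMSO.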

[7] = biological target: Cellular tumor antigen p53 (Homo sapiens) (UniProt P04637); test: TOX21_p53_BLA_p5_ratio: Tox21 HCT-116 p53 Agonism Beta-lactamase Assay, Ratio, Phase 5 (AID 2283599)
Procedure, shortened: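 HCT-116 p53-bla cells (4000/well) plated 5 h, dosed with compound (217-fold DMSO dilution) for 16 h at 37 C; CCF4-AM substrate 2 h at room temperature. Activity is the 460/530 nm emission ratio (405 nm excitation), fitted in gain-of-signal direction versus DMSO.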

[8] = TOX21_p53_BLA_p5_viability: Viability Assessment in the Tox21 HCT-116 p53 Agonism Beta-lactamase Assay, Phase 5 (AID 2283600)
Procedure, shortened: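 HCT-116 p53 beta-lactamase reporter cells, 4000/well, were exposed to compound (pin transfer, 217-fold dilution) for 16 hours at 37C. Cellular ATP was read by CellTiter-Glo luminescence after 30 min at room temperature.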

[9] = biological target: Cellular tumor antigen p53 (Homo sapiens) (UniProt P04637); test: TOX21_p53_BLA_p4_ratio: Tox21 HCT-116 p53 Agonism Beta-lactamase Assay, Ratio, Phase 4 (AID 2283601)
Procedure, shortened: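 HCT-116 p53 beta-lactamase reporter cells (4000/well) preincubated 5 h, then compound (217-fold dilution of DMSO stock) for 16 h at 37C. CCF4-AM substrate added 2 h at room temperature; 460/530 nm emission ratio fitted upward versus DMSO.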

[10] = biological target: Thyroid hormone receptor alpha (Rattus norvegicus) + Thyroid hormone receptor beta (Rattus norvegicus) (UniProt P18113+P63059); test: TOX21_TR_LUC_GH3_Antagonist_Followup: Tox21 GH3 Thyroid Hormone Receptor Antagonism Luciferase Follow-Up Assay (AID 2283942)
Procedure, shortened: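 Antagonist mode: GH3 cells seeded 1,500/well, compounds at 15 concentrations (92 uM to 5nM final) plus T3 at 1.0 nM final, 24 h at 37C. Luciferase read with ONE-Glo after 30 min at room temperature.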

[11] = biological target: Retinoic acid receptor RXR-alpha (Homo sapiens) (UniProt P19793); test: TOX21_TR_RXR_BLA_Antagonist_Followup_ratio: Tox21 Thyroid Hormone Receptor beta Retinoid X Receptor alpha (RXRa) Antagonism Beta-lactamase (BLA) Follow-Up Assay, Ratio (AID 2283972)
Sequence of Retinoic acid receptor RXR-alpha (Homo sapiens) (P19793 whole entry, looked up): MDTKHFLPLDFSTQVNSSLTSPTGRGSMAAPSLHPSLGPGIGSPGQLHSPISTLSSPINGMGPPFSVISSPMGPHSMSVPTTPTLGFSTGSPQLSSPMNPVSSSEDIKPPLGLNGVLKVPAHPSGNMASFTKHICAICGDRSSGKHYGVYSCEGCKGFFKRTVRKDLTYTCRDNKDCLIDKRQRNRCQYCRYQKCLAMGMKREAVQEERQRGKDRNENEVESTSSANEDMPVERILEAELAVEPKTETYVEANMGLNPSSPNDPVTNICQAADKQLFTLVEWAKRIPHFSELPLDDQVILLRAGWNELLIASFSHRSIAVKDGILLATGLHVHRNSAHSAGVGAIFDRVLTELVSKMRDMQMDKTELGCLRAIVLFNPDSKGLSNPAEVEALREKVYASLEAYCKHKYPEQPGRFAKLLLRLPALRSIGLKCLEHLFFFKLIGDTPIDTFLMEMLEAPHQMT
Procedure, shortened: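 RXRa-UAS-bla HEK293T cells, 2,500/well in phenol red-free DMEM with 2% charcoal-stripped FBS, 5 h attachment, then compounds (11 concentrations, triplicate) for 16 h at 37C; FRET-B/GCCF4-AM substrate 2 h RT; 460:530 nm ratio, loss of signal vs DMSO.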

[12] = TOX21_TR_RXR_BLA_Antagonist_Followup_viability: Viability Assessment in the Tox21 Thyroid Hormone Receptor beta Retinoid X Receptor alpha (RXRa) Antagonism Beta-lactamase (BLA) Follow-Up Assay (AID 2283979)
Procedure, shortened: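 RXRa-bla HEK293T cells (2,500/well, phenol red-free DMEM, 2% charcoal-stripped FBS) were attached 5 h, then exposed to compounds at 11 concentrations in triplicate for 16 h at 37C. Viability measured by CellTiter-Glo ATP luminescence, bidirectional fitting versus DMSO.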

[13] = CCTE_Harrill_HTTr_Apoptosis_MCF7: CCTE's 6-hour Apoptosis Assessment for the High-Throughput Transcriptomics (HTTr) Platform, in MCF-7 cells cultured in DMEM + 10% fetal bovine serum, Harrill Lab (AID 2284011; active = hit-call score of the fitted dose curve at least 0.9, where 1 is the maximum; inactive = score below 0.9)
Procedure, shortened: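 MCF-7 cells in DMEM + 10% FBS exposed 6 h to chemicals over an eight-point dilution series. Caspase-3/7 activation imaged by high-content CellEvent Green staining; fitted bidirectionally versus DMSO.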

[14] = ACEA_ER_AUC_viability: ACEA Biosciences xCELLigence Real-Time Cell Analysis on Estrogen Receptor Agonism for Viability (AID 2283782);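 note: continuous compound exposure with impedance area under curve over 80 h; hit means loss of impedance signal meaning reduced cell growth or viability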
Procedure, shortened: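 T47D cells preconditioned in phenol red-free RPMI with charcoal-stripped FBS, then dosed with 8-point 1:4 series from 100 uM (up to 0.5% DMSO). Impedance monitored up to ~80 h; area-under-curve loss versus DMSO taken as viability.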

Measured: outcome

CN[C@@H](C)Cc1ccccc1
inactive: [1] | [2] | [3] | [4] | [5] | [6]

CCCCCN(C)CCC(O)(P(=O)(O)O)P(=O)(O)O
inactive: [1] | [2] | [7] | [8] | [9]

C=CCN1C[C@H](C)N([C@H](c2ccc(C(=O)N(CC)CC)cc2)c2cccc(OC)c2)C[C@H]1C
inactive: [1] | [2] | [7] | [9]

O=C1OC2(c3cc(Br)c(O)cc3Oc3c2cc(Br)c(O)[c]3[Hg])c2ccccc21 (stereo unspecified)
inactive: [1] | [2] | [7] | [9] | [10] | [11] | [12]

CCS(=O)(=O)CCSP(=O)(OC)OC
inactive: [1] | [9]

OC(Cn1cncn1)(c1ccc(F)cc1)c1ccccc1F (stereo unspecified)
inactive: [1] | [2] | [7] | [13]

COC(=O)C1(O)c2ccccc2-c2ccccc21
inactive: [1] | [7] | [14]

O=S(=O)(Cl)Cl
inactive: [1] | [7] | [8]

CN(C)CCc1ccc(O)cc1
inactive: [1] | [7] | [9]

CNC(=O)Oc1ccccc1C1OCCO1
inactive: [1] | [7] | [8] | [9]

Cl/C=C\Cl
inactive: [1] | [9]

c1cc2c(c(N3CCNCC3)c1)OCCO2
inactive: [1] | [2] | [7]

Source: PubChem BioAssay (EPA / NIEHS)
